Results taken from PubChem BioAssay AID1776 (NMMLSC, 2009).
In all, about 190,000 compounds went through this assay and about 490 (0.26%) were called active. Cut-off read from the data, not from the text of the source: active = fluorescence above about 89; inactive = the rest. The full list was thinned out, with actives kept by preference.

Experiment: green autofluorescence of compounds with GSH beads – biophysical, 488/530 nm, flow cytometry, artefact control, profiling panel (AID 1776);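 note: glutathione beads carrying GST-tagged Bcl family fusion proteins plus one bare bead set; values are compound well signal with DMSO vehicle wells as background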
Details: compound fluorescence 488/530 nm, at 10 µM, hits give high values

Fluorescence (KMESF), active:
CCc1nnc(NC(=O)c2nc3nccc(C)n3n2)s1 259
Cc1cccc2c(=O)n3c(nc12)CCCCC3 267
CCOC(=O)Cc1csc(NC(NC(=O)OCC)(C(F)(F)F)C(F)(F)F)n1 269
COc1ccccc1N(C(=O)Cn1nnc2ccccc21)C(C(=O)NCc1ccco1)c1ccc(C)o1 (stereo not drawn) 248
COc1ccccc1OCCC(=O)OCC(=O)NC(=O)NC(C)(C)C 260
Cc1ncc(CC(=O)n2cc(C(=O)c3cc(Cl)ccc3O)cn2)s1 256

Fluorescence (KMESF), inactive:
CCOc1ccccc1/C=N/NC(=O)CNC(=O)COc1ccccc1 13
O=C(NCCCN1CCOCC1)c1ccc(N2CCCC2)c([N+](=O)[O-])c1 15
CCCCN1C(=O)/C(=C(/C#N)C(N)=O)c2ccccc21 16
COC(=O)C1=C(C)N(C)C(=S)NC1c1ccccc1 (stereo not drawn) 13
CCCCCC(=O)Nc1ccc(S(=O)(=O)Nc2ccc(Cl)nn2)cc1 11
O=C(Cc1c(F)cccc1Cl)Nc1ncc([N+](=O)[O-])s1 18
CCOc1cc(C(=O)OCC(=O)Nc2cccc(C)c2)ccc1OCC(=O)N1CCOCC1 16
Cc1cccc(-n2cc(CN3CCN(C(=O)c4ncn[nH]4)CC3)c(-c3cccc(F)c3)n2)c1 12
O=C(Nc1cc(Cl)cc(Cl)c1)C(NCCCO)c1ccccc1 (stereo not drawn) 18
CCOC(=O)CC(=O)CSc1nc(-c2ccccc2)cc(-c2ccc(Cl)cc2)c1C#N 8
COc1ccc(COC(=O)N/N=C(\C)CC(=O)Nc2ccc(Cl)cc2)cc1 5
CCO/C=C1\C(=O)N(c2ccc(OCC)cc2)C(=O)c2ccccc21 14
COCCCNc1nc2c(-c3cccc(C(F)(F)F)c3)nnn2c2ccccc12 16
CCCCC(NC(=O)c1cccc(Br)c1)C(=O)O (stereo not drawn) 10
CC(C)(C)NC(=O)CN(C(=O)c1csnn1)c1ccccc1-c1ccccc1 14
CCOC(=O)C1=C(C)NC(SC)=NC1c1ccccc1 (stereo not drawn) 34
CCN(Cc1ccccc1)S(=O)(=O)c1cc(C(=O)O)ccc1OC 14
CNc1nc2c(C)cccn2c(=O)c1C=Nc1ccc(OC)cc1 19
Cc1ccc(CCC(=O)Nc2ncc(Cc3cc(Cl)ccc3Cl)s2)o1 7
COc1ccccc1N(C)S(=O)(=O)c1ccc(Cl)c(C(=O)N2CCC(C(N)=O)CC2)c1 11
COCCNC(=O)C(c1ccc(C)o1)N(Cc1ccccc1)C(=O)Cn1nnc2ccccc21 (stereo not drawn) 21
O=C(NCc1nnc(SCC(=O)N2CCCc3ccccc32)o1)c1ccccc1F 13
CCCCN1C(=S)NC[C@@H]1C(C)CC (stereo partly drawn) 20
Brc1ccc(CSc2ccc(-c3ccco3)nn2)cc1 11
Cc1ccc(Cl)cc1NC(=O)COC(=O)CC(C)(C)C 12
CSCC(=O)N1CCCC(C(=O)c2cc(F)ccc2F)C1 (stereo not drawn) 11
CCCCN(C)CCNC(=O)CSCc1ccc(C)cc1 25
Cc1ccccc1-n1nnnc1SCCCC(=O)c1ccc(F)cc1 11
O=C(COC(=O)c1ccc(Cl)nc1)NCc1cccs1 24
Cc1ccc2[nH]c(C(=O)O)c(NC(=O)c3ccccc3[N+](=O)[O-])c2c1 10
CCOc1ccc(NC(=O)NNC(=O)c2ccc(Cl)cc2Cl)cc1 21
Cc1ccc2nc3n(c(=O)c2c1)CCC3 45
CCOc1ccc(S(=O)(=O)N/N=C(\C)c2ccc(Cl)c(Cl)c2Cl)cc1 18
COc1cc([N+](=O)[O-])ccc1NC(=O)CN1CCCC1 10
CC1(c2ccccc2Cl)NC(=O)N(CC(=O)NC(=O)NCc2ccco2)C1=O (stereo not drawn) 27
COc1ccc(C)cc1S(=O)(=O)N(CC(=O)Nc1cccc([N+](=O)[O-])c1)c1ccc(C)cc1 11
COc1cc(CN2CCN(Cc3ccc(C)cc3)CC2)c([N+](=O)[O-])cc1OC 14
CC(Oc1ccccc1)C(=O)NN1Cc2ccccc2C1=N (stereo not drawn) 9
COc1ccccc1CNC(=O)CN1CCC(n2cnc3cc(F)ccc32)CC1 10
CCCCC(NS(=O)(=O)c1ccc(C)cc1)C(=O)Oc1ccc2c3c(c(=O)oc2c1)CCC3 (stereo not drawn) 11
CCN(CC)Cc1nc2sc(C)c(C)c2c(=O)[nH]1 11
CC1CN(C(=S)SCC(=O)c2ccccc2)CC(C)O1 (stereo not drawn) 18
O=C(COc1ccc(NC(=O)c2ccccc2[N+](=O)[O-])cc1)c1ccc(F)cc1 23
O=C(CSc1nc2ccccc2[nH]1)Nc1nc(-c2ccccc2)c(-c2ccccc2)o1 12
COc1ccc(CCNC(=O)CCn2c(=O)c3ccccc3n(CC(=O)NCC3CCCO3)c2=O)cc1OC (stereo not drawn) 70
CN1CCC(OC(=O)COc2ccc(Cl)cc2Cl)CC1 13
CCNc1nc(NC(C)C)nc(N2CC(=O)N(CC(=O)OCC)C2=N)n1 29
O=C(CSc1nnnn1-c1ccc(O)cc1)N1N=C(c2ccc3ccccc3c2)CC1c1ccccc1 (stereo not drawn) 16
O=C(COC(=O)CCCSc1nc2ccccc2[nH]1)Nc1ccc(Oc2ccccc2)cc1 11
CC(C)N1CCC(=NNc2ccc([N+](=O)[O-])cc2S(=O)(=O)N2CCOCC2)CC1 18
O=C(NCC1CCCCC1)c1cc(S(=O)(=O)N2CCCCC2)ccc1N1CCOCC1 10
CCc1cccc(CC)c1NC(=O)COc1ccccc1C(=O)c1cc(C#N)c(=O)n(C2CCCCC2)c1 18
